The supplement of paper PMC4022240
± gives the standard deviation.

B1: Unmod H1 variant S E T A P A A P A A P A P (peptide)
chain: SETAPAAPAAPAP
B2: Unmod H1 variant A P A P A E K T P V K K K (peptide)
chain: APAPAEKTPVKKK
B3: Unmod H1 variant A V A A S K E R S G V S L (peptide)
chain: AVAASKERSGVSL
B4: Unmod H1 variant T P K K S A K K T P K K A (peptide)
chain: TPKKSAKKTPKKA
B5: Unmod H1 variant K P K K A T G A A T P K K (peptide)
chain: KPKKATGAATPKK

Target: T1, HaloTag-ATRX ADD domain (163-292)
T1 chain: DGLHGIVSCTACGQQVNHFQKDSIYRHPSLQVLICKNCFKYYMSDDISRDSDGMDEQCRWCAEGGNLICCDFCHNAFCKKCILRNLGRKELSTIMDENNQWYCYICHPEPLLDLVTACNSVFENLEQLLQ
Experiment: peptide microarray binding signal (635 nm), min-max normalized on array (fraction of array maximum); higher = stronger binding
Details: peptide region: Unmod H1 variant; binder concentration: 50 nM
In short: (§1)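 An Axon GenePix 4000B scanned the arrays at 635 nm for signal and at 532 nm to catch misprints. Those arrays held histone 13-mer peptide–cellulose conjugates printed in triplicate on nitrocellulose with a Cy3 tracer, blocked overnight at 4°C and probed for 1 h at 4°C with biotin-labelled HaloTag reader fusions (10 nM to 1 μM) plus streptavidin-Alexa Fluor 647 or with rabbit histone antibodies (1:10,000 to 1:2,000) plus anti-rabbit Alexa 647. Each binding signal is a triplicate-spot mean intensity, scaled min-max within its library.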

Binder	peptide microarray binding signal
B1	0.0194 ± 0.0011
B2	0.021 ± 0.0011
B3	0.0286 ± 0.0016
B4	0.0108 ± 0.0035
B5	0.00674 ± 0.0014

Same assay, conditions: peptide region: Unmod H1 variant; binder concentration: 500 nM

Binder	peptide microarray binding signal
B1	0.00995 ± 0.00098
B2	0.0189 ± 0.00097
B3	0.0273 ± 0.0012
B4	0.0104 ± 0.0011
B5	0.00957 ± 0.00063

target: HaloTag-ING2 PHD (mouse Ing2 200-280); experiment: as above; details: peptide region: Unmod H1 variant; binder concentration: 10 nM
In short: as §1

Binder	peptide microarray binding signal
B1	0.00394 ± 0.0003
B2	0.00466 ± 0.00027
B3	0.011 ± 0.00034
B4	0.00322 ± 4.7e-05
B5	0.003939 ± 2.1e-05

same assay, conditions: peptide region: Unmod H1 variant; binder concentration: 100 nM

Binder	peptide microarray binding signal
B1	0.00418 ± 0.00041
B2	0.012 ± 0.00083
B3	0.0228 ± 0.00053
B4	0.0121 ± 0.0049
B5	0.00893 ± 0.00084

target: anti-H3K4me3 antibody ab8580; experiment: as above; details: peptide region: Unmod H1 variant; binder concentration: 1:2,000 dilution
In short: as §1

Binder	peptide microarray binding signal
B1	0.00274 ± 0.001
B2	0.00136 ± 0.00038
B3	0.00236 ± 0.00025
B4	0.000812 ± 4.4e-05
B5	0.000925 ± 2.1e-05

same assay, conditions: peptide region: Unmod H1 variant; binder concentration: 1:10,000 dilution

Binder	peptide microarray binding signal
B1	0.00337 ± 0.00036
B2	0.00223 ± 7.3e-05
B3	0.00479 ± 0.00028
B4	0.00137 ± 4.9e-05
B5	0.00171 ± 5.9e-05

target: anti-H3K9me3 antibody ab8898; experiment: as above; details: peptide region: Unmod H1 variant; binder concentration: 1:2,000 dilution
In short: as §1

Binder	peptide microarray binding signal
B1	0.00159 ± 8.6e-05
B2	0.000906 ± 4.5e-05
B3	0.00335 ± 9.4e-05
B4	0.000287 ± 1.1e-05
B5	0.000408 ± 1.2e-05

same assay, conditions: peptide region: Unmod H1 variant; binder concentration: 1:10,000 dilution

Binder	peptide microarray binding signal
B1	0.00167 ± 2.8e-05
B2	0.00098
B3	0.002825 ± 2.4e-05
B4	0.000865 ± 9e-06
B5	0.00121 ± 2.4e-05
